Compound activity: PubChem, National Center for Advancing Translational Sciences (NCATS)
Tau fibril FP: tau fibrillization inhibition (FP); K18 P301L tau heparin fibrillization, Alexa594 FP, 6 h; AID 1468; actives 0.39% (n = 280,000); P10636; Potency, µM (highest dose often 57.7 µM), inactives show at the top dose activity, negative = inhibition, actives largely listed as inhibitors; also: potency is read from the fitted curve at half-maximal effect; nearly all actives have a fitted effect of over 55% in size
Target sequence (P10636 561-689 P618L limits assumed): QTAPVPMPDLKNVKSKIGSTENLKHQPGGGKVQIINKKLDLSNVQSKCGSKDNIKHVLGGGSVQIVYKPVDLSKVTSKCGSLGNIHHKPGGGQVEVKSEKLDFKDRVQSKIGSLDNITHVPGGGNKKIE
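FP of Alexa 594-tau after heparin (20 uM) induction. Substrate: human K18 P301L, 15 uM unlabeled, 0.24 uM labeled. Buffer 100 mM sodium acetate pH 7. 6 hr, 37 C.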
Sfp inh: Sfp phosphopantetheinyl transferase inhibition; Q9F4F7; Biochemical Sfp PPTase activity, qHTS; Potency, µM, inactives show largest response in the series, negative = inhibition, actives largely listed as inhibitors; actives 3.5% (n = 310,000); AID 1490;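 also: the enzyme is Sfp with the accession as filed and its product quenches rhodamine fluorescence; potency is read from the fitted curve at half-maximal effect; 0% = enzyme reaction without inhibitor and -100% = no enzyme wells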
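With Hepes-Na pH 7.6 buffer containing 10 mM MgCl2, Sfp (15 nM) modified BHQ-2-YbbR (12.5 uM) using rhodamine-CoA (5 uM). Two reads 30 minutes apart at 525/598 nm yielded each well's rate.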
Tau fluor counter: counter-screen for tau fibril formation inhibitors. AID 1463. tau K18 P301L Alexa594 fluorescence, heparin fibrillization. actives 0.93% (n = 280,000). Potency, µM (highest dose often 57.7 µM), for the others: at the top dose activity change, negative = decrease; also: potency is read from the fitted curve at half-maximal effect; nearly all actives have a fitted effect of over 55% in size
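Human tau K18 P301L (15 uM unlabeled, 0.24 uM Alexa 594-labeled) in 100 mM sodium acetate pH 7 with 20 uM heparin, 6 hr at 37 C. ThT 30 uM added, 1 hr ambient; Alexa 594 FP and total fluorescence read at 555/632 nm.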
Coupling enz: inhibits coupling enzyme system, counter-screen for aldolase hits | coupling enzyme system counterscreen, AmpLite Red fluorescence | activity change, negative = inhibition, % at 58.2 µM, hits read low | actives 0.67% (n = 290,000); in the data active = activity change below about -30%
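Counterscreen of the coupled detection system alone, without aldolase: glyceraldehyde-3-phosphate coupling enzymes plus AmpLite Red readout. Compounds at 57.5 uM final, 10 min RT preincubation, 20 min RT reaction, fluorescence 525/598 nm.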
Tau ThT inhib: tau fibrillization inhibition (ThT binding); recombinant tau K18 P301L, heparin-induced fibrillization, ThT fluorescence; Potency, µM (top dose mostly 57.4 µM), inactives show top-dose activity, negative = inhibition, usual class: inhibitors; actives 2.1% (n = 270,000); P10636; also: potency is read from the fitted curve at half-maximal effect; nearly all actives have a fitted effect of over 55% in size
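Using a mix of unlabeled (15 uM) and Alexa 594-labeled (0.24 uM) tau K18 P301L, heparin-triggered fibrillization over 6 hr at 37 C was scored by ThT fluorescence.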
* marks the source's active call; other numbers are inactive results; ? = inconclusive; / = no result shown; [ ] = another dose, or the depositor's remark. Sampled rows, rich in hits. Any-hit rate of the full collection: about 5.2%. Unless noted, calls follow the shape of the dose curve; as a rule, active = well fitted curve in the direction sought with a large enough effect; inconclusive = small, poorly fitted or top-dose-only effect, or another doubt; inactive = no such curve, though single readings can be large; an effect the other way counts as inactive or inconclusive. Unless noted, % is scaled to controls: 0 for no effect and ±100 for the full control effect.

SMILES	Tau fibril FP	Sfp inh	Tau fluor counter	Coupling enz	Tau ThT inhib
O=c1nc(N/N=C/c2c[nH]c3ccccc23)cn[nH]1	-3%	50µM*	-18%	0	/
O=C(Nc1ccccc1F)Nc1cc(S(=O)(=O)N2CCOCC2)ccc1N1CCCC1	3%	0%	-23%	0	-6%
COc1cccc(CNC(=O)c2cc3n(n2)CCCN(Cc2ccc(C)cc2)C3=O)c1OC	3%	/	0%	/	-5%
N#Cc1ccc(-c2ccccc2)nc1SCC(=O)c1cccc(Cl)c1	5%	11%	-26%	0	-14%
COc1ccc(-c2noc(N3CCC(C(=O)N4CCN(c5cccc(OC)c5)CC4)CC3)n2)cc1	8%	/	-20%	/	?
CCOc1ccc(CCNC(=O)Cn2nc(CC)n3c(cc4sccc43)c2=O)cc1	1%	/	0%	/	-4%
COc1ccc(CC(=O)c2c(O)cc(O)cc2O)cc1OC	7%	-16%	?	15	-12%
COc1cccc(CNC(=O)c2oc3c(c2C)-c2nn(Cc4cccc(Cl)c4)cc2CC3)c1OC	1%	/	-7%	/	-15%
CCOC(=O)C1CCN(C(=O)c2c(C)oc3c2C(=O)c2ccccc2C3=O)CC1	-2%	-26%	-18%	-47*	-15%
CCCCn1c(-c2csc(C(C)C)c2)n[nH]c1=S	6%	-18%	-7%	2	-18%
O=C(CSc1nc2ccccc2[nH]1)NCc1ccco1	0%	4%	-6%	-4	-5%
COc1ccc2[nH]c(=O)c(CN(Cc3cccs3)C(=S)Nc3cccc(C)c3)cc2c1	?	-10%	?	-2	-7%
CCN(C(=O)c1cc2c(s1)-c1ccccc1OC2)c1cccc(C(F)(F)F)c1	6%	/	-13%	/	-10%
O=S(=O)(Nc1cccc(Cl)c1)c1ccc2[nH]c3c(c2c1)CCCCCC3	?	/	8.9µM*[quencher]	/	-10%
COc1ccccc1/C=C/C(=O)Nc1ccc(N2CCOCC2)cc1	6%	-6%	?	-1	2.5µM*
CCCCCc1cc(=O)oc2c(C(CCN3CCCCC3)c3cc(OC)c(OC)c(OC)c3)c(OC)cc(OC)c12 (stereo not drawn)	3%	79µM*	11%	2	-12%
COC(=O)/C=C/c1ccc(C(=O)NCC(=O)N[C@@H](CCC(=O)OC)C(=O)N[C@@H](CC(C)C)C(N)=O)cc1	-1%	18%	0%	0	1%
COc1ccc(C2/C(=C(\O)c3ccc4c(c3)OCCO4)C(=O)C(=O)N2c2nc(C)c(C(C)=O)s2)cc1 (stereo not drawn)	/	45µM*	/	14	/
Cc1noc(C)c1-c1ccc2ncnc(NCc3cc(F)cc(F)c3)c2c1	/	8%	/	-20	/
CCOC(=O)c1c(N2C(=O)Nc3ccccc3N2O)sc2c1CCCC2	7%	9%	-2%	14	-15%
CN1C(=O)C(Cc2cnc[nH]2)NC1=S (stereo not drawn)	/	79µM*	/	-2	/
Cc1ccccc1N=Cc1cccc(O)c1O	?	?	?	-26	7.9µM*
N#CC1=C(N)Oc2c(ccc3ccccc23)C1c1ccsc1 (stereo not drawn)	?	56µM*	?	-28	?
CCCC(C(=O)O)n1c(O)c(C=C2N=c3ccccc3=N2)sc1=S (stereo not drawn)	-2%	-13%	-11%	2	?
CC1=C(C(=O)O)N2C(=O)C(NC(=O)C(N)c3ccc(O)cc3)C2SC1 (stereo not drawn)	?	-82%	?	-1	28µM*
SMILES	Tau fibril FP	Sfp inh	Tau fluor counter	Coupling enz	Tau ThT inhib
CCOc1ccccc1Nc1nc2ccccc2nc1NS(=O)(=O)c1ccc(Cl)cc1	2%	/	-11%	/	6%
CC1(OC(=O)c2cccs2)C(=O)C=C2C=C3CCCN3C=C2C1=O (stereo not drawn)	?	-4%	-23%[11.6 µM]	-19	5µM*
Cc1nc2cccnc2n1-c1cccc(C(=O)NCc2ccc(OC(C)C)cc2)c1	3%	/	-6%	/	-2%
O=C(Nc1nc(N2C(=O)c3ccccc3C2=O)n(-c2ccccc2)n1)c1ccccc1	-1%	0.89µM*	-1%	0	-8%
COc1ccc(-n2c(-c3cnccn3)n[nH]c2=S)cc1	-6%	50µM*	4%	-2	2%
Cc1ccc(C)c(S(=O)(=O)n2nc(C)c(S(=O)(=O)N3CCCCCC3)c2C)c1	-4%	/	-1%	/	-3%
N#CC(C#N)=C1C=CC=CN1/C(=C\c1ccco1)C(=O)c1ccc(Br)cc1	?	8.9µM*	-28%	-6	11µM*
CC/C(=N\Nc1ccc([N+](=O)[O-])cc1)c1ccccc1	-10%	-15%	?	2	2µM*
Cc1cc(C)c(NC(=S)NCCCSC2CCCCC2)c(C)c1	2%	45µM*	-16%	0	-17%
CN(C)c1ccc(C(=O)OCC(=O)NC2CCCCCC2)cc1	6%	-18%	-12%	2	-15%
C[C@@H](O)C(N)C(=O)O (stereo partly drawn)	/	11%	/	-2	/
N/N=C(/Cc1nc2ccccc2[nH]1)c1ccc([N+](=O)[O-])cc1	-3%	-24%	-30%	1	5µM*
O=C(Oc1ccc(F)cc1C(=O)/C=C/c1cccs1)c1cccc([N+](=O)[O-])c1	10%	16%	?	-1	14µM*
Nc1ccc(-c2nc3ccc(N)cc3[nH]2)cc1	-1%	2%	?	0	?
N#C/C(=C1/C(=O)Nc2ccc(Br)cc21)c1ccccn1	?	19%	-21%	-1	28µM*
CCn1c(SCC(=O)N/N=C/C=C/c2ccco2)nnc1-c1ccc(OC)cc1	12%	?	4%	-39*	13%
CC1(C)Cc2nc(NC3CCCCC3)c(C#N)cc2CO1	1%	18%	-12%	1	-7%
CCCCN(CC)C(=O)c1ccc2c(c1)NC(=O)c1ccccc1S2	-1%	/	-20%	/	-17%
CCNc1ncc2nc(-c3ccc(Cl)cc3)c(=O)n(Cc3ccc(F)cc3)c2n1	/	23%	/	2	/
CCCN(CCC)C(=O)Cn1c(=O)n(Cc2ccc(C(=O)NCCc3ccc(Cl)cc3)cc2)c(=O)c2ccccc21	0%	/	1%	/	-3%
